Screening results from PubChem BioAssay.
ALDH1A1 block: ALDH1A1 (human) enzyme inhibition | P00352 | Purified ALDH1A1, NADH fluorescence, propionaldehyde substrate | Potency, µM (titrated, usually from 75.3 µM), hits mostly inhibitors | 220,000 tested, 7.3% active | AID 1030
Target sequence (P00352 whole entry, looked up): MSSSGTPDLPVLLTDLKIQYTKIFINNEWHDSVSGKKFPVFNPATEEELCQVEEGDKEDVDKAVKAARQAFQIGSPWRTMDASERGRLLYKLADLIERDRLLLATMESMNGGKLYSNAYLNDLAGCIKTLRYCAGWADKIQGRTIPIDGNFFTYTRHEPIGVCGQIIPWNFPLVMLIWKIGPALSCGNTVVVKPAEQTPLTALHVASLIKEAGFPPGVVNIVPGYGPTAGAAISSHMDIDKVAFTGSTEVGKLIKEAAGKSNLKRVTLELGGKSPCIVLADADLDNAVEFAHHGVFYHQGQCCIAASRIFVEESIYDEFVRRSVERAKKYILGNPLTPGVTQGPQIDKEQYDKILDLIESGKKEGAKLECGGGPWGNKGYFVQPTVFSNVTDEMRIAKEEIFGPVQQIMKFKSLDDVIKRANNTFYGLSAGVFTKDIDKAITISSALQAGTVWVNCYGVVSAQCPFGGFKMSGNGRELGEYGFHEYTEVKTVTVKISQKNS
PNC assembly inh: inhibitors of perinucleolar compartment assembly; PC3M PTB-GFP, PNC prevalence imaging, 16 h; hits give low values; activity change (PNC), negative = inhibition, % at 10 µM; 140,000 tested, 3.1% active; AID 2417;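 active = readout at or below -70, meaning at least 70% loss of cells showing the perinucleolar compartment, a nuclear body marking cancer cells; inconclusive = readout between -30 and a set limit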
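PC3M cells stably expressing PTB-GFP, 750–1000 cells/well, treated 16 h at 37 °C with compound (23 nl of library stock), in duplicate. After paraformaldehyde fixation and Hoechst stain, imaged at 20x; PNC prevalence scored by image analysis.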
HPGD block: inhibitors of human 15-hydroxyprostaglandin dehydrogenase (HPGD) | P15428 | AID 894 | purified HPGD, NADH fluorescence kinetic, PGE2 substrate | 150,000 tested, 4.3% active | Potency, µM, hits mostly inhibitors
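20 nM HPGD preincubated 15 min at room temperature with compound in 50 mM Tris-HCl pH 8, 0.01% Tween 20. Started with 1 mM NAD+ and 30 uM prostaglandin E2; NADH fluorescence (360/450 nm) read 5 times over 30-s intervals, last minus first.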
Large screens that a line does not name were inactive. Hits are enriched below; roughly 11% of the tested compounds scored in any of these assays. Unless noted, calls follow the shape of the dose curve; as a rule, active = well fitted inhibition curve with a large enough effect (not every such curve was filed as active); inconclusive = small, poorly fitted or top-dose-only effect, or another doubt; inactive = no such curve, though single readings can be large or run the other way.

CC(C)(C)n1nnnc1CN1CCN(C2CCCC2)CC1	PNC assembly inh inconclusive
O=C(Cc1coc(-c2ccc(F)cc2)n1)N1CCOCC1	none
O=C(NCCN1C(=O)C2C3C=CC(C3)C2C1=O)Nc1ccccc1 (configuration not stated)	ALDH1A1 block 13µM
O=C(NNC(=O)C1CCC(C(=O)NNC(=O)c2cccs2)CC1)c1cccs1 (configuration not stated)	none (no result: PNC assembly inh, HPGD block)
Cc1ccc(OCc2ccc(C(=O)NCc3cccnc3)cc2)cc1C	none (no result: PNC assembly inh, HPGD block)
Cc1ccc(C(=O)O/N=C2\CC3CCC2(C)C3(C)C)cc1 (configuration not stated)	ALDH1A1 block 13µM, PNC assembly inh inconclusive
Cc1cccc(-n2c(-c3ccoc3C)n[nH]c2=S)c1	HPGD block 25.1µM
COc1ccc(COC(=O)N/N=C2/C[C@@H](O)[C@@H](O)[C@@H]3[C@@H]4C(=O)N(Cc5ccccc5)C(=O)[C@H]4CC[C@@H]23)cc1	none (no result: PNC assembly inh, HPGD block)
Cc1ccc(/C=C(\C#N)C(=O)NCC2CCCO2)o1 (configuration not stated)	PNC assembly inh inconclusive
O=C(NN=C1C2CC3CC(C2)CC1C3)c1cccs1	ALDH1A1 block 20µM, PNC assembly inh inconclusive
Cc1cc(C)cc(-c2cc3c(c(-c4c(O)c(-c5cc(C)cc(C)c5)cc5c4CCCC5)c2O)CCCC3)c1	none (no result: PNC assembly inh)
COc1ccc(-n2cnnc2SCC(=O)Nc2cccc(S(=O)(=O)N3CCCCC3)c2)cc1	ALDH1A1 block inconclusive
Nc1nc2c([nH]c(=S)n2C2OC(CO)C(O)C2O)c(=O)[nH]1 (configuration not stated)	none (no result: PNC assembly inh)
CCOc1ccc(NC(=O)CSc2nc3ccccc3c(=O)n2CCCC(=O)N2CCCC2)cc1	none (no result: HPGD block)
CN1CCN(/C=C2\SC(=S)NC2=O)CC1	none
Cc1cccn2c(/C=N/OCc3cccc(F)c3)c(-c3ccc(Cl)cc3)nc12	ALDH1A1 block inconclusive, HPGD block inconclusive
Cc1ccc(-c2n[nH]c(=S)n2/N=C/c2ccc(C)s2)cc1	HPGD block 4µM
O=C(COc1ccccc1Cl)NC(=S)Nc1cccc(NC(=O)c2ccccc2Cl)c1	ALDH1A1 block inconclusive
FC(F)(F)c1ccccc1-c1ccc2ncnc(NCc3cccnc3)c2c1	none (no result: PNC assembly inh, HPGD block)
C/C(N)=C(/C#N)C(=O)COC(=O)c1cccc2ccccc12	ALDH1A1 block inconclusive, HPGD block inconclusive
CN(C)c1ccc(/C=N/NC(=O)c2sccc2-n2cccc2)cc1	ALDH1A1 block 20µM (no result: PNC assembly inh, HPGD block)
C[n+]1cccc(CNC(=O)/C=N/O)c1	none
CCC(c1nnnn1C1CCCCC1)N(Cc1ccco1)Cc1cc2ccc(OC)cc2[nH]c1=O (configuration not stated)	ALDH1A1 block inconclusive
COc1cccc(-c2nnc3sc(-c4cccs4)nn23)c1	PNC assembly inh inconclusive
Cc1nc(C)c(C(=O)N/N=C/c2c[nH]c3ccccc23)s1	ALDH1A1 block inconclusive, PNC assembly inh -87, HPGD block inconclusive
CC(=O)OC[C@H]1O[C@@H](O/N=C\[C@@H](C)[C@H](OCc2ccccc2)C(C)C)[C@H](OC(C)=O)[C@@H](OC(C)=O)[C@H]1OC(C)=O	none (no result: PNC assembly inh, HPGD block)
Cc1[nH]c(=S)sc1Cc1ccc(F)cc1	ALDH1A1 block inconclusive, HPGD block 16µM
COc1ccc(N2C(=O)[C@@H]3[C@H](C2=O)[C@H]2c4ccccc4C=CN2[C@@H]3C(=O)Nc2ccccc2)cc1	ALDH1A1 block 25.1µM
CCOc1ccc(N=Nc2c(=O)[nH]n3c(=O)cc(C)[nH]c23)cc1	HPGD block 40µM
CCOC(=O)N1CCc2c(sc(NC(=O)c3ccc(Cl)s3)c2C(N)=O)C1	ALDH1A1 block 19µM, HPGD block 32µM
Cc1[nH]c2ccccc2c1C(=O)COC(=O)Cn1c(C(F)(F)F)nc2ccccc21	PNC assembly inh -105
COc1ccc2c(c1)C(=O)[C@H](OC(=O)NCCc1ccc(OC)c(OC)c1)[C@@H](c1ccc(OC)c(Br)c1)O2	none (no result: PNC assembly inh)
COc1cccc(/C=N/NC(=O)c2cc(-c3ccc(C)cc3)n[nH]2)c1O	HPGD block 40µM (no result: PNC assembly inh)
Cc1ccc(CNC(=O)CSc2ccc(-c3ccco3)nn2)cc1	ALDH1A1 block 14.1µM
CC(NCc1ccc(S(N)(=O)=O)cc1)C(=O)Nc1ccc([N+](=O)[O-])cc1Cl (configuration not stated)	none (no result: PNC assembly inh, HPGD block)
N=c1sc2ccccc2n1-c1ccccc1	PNC assembly inh inconclusive
C/C(=N/N=C1\SCC(=O)N1c1ccccc1)c1ccc(C)cc1	none (no result: PNC assembly inh, HPGD block)
CCCN1Cc2cccc(C(=O)NCCCOC(C)C)c2C1=O	ALDH1A1 block 22µM
CCc1cccc2c(C(=O)C(F)(F)F)cn(CC(=O)NCC3CCCO3)c12 (configuration not stated)	none (no result: PNC assembly inh, HPGD block)
Cc1ccc(/C=c2\sc3n(c2=O)CN(c2ccc(Br)cc2)CN=3)o1	ALDH1A1 block 14µM
OC(CNCCC(c1ccccc1)c1ccccc1)COc1ccccc1 (configuration not stated)	none (no result: PNC assembly inh, HPGD block)
CC(C)(C)OC(=O)N[C@@H](CC(=O)OCc1ccccc1)C(=O)O	none (no result: PNC assembly inh, HPGD block)
CC(Sc1nnnn1C)C(=O)NC1CCCc2ccccc21 (configuration not stated)	none (no result: PNC assembly inh, HPGD block)
COC(=O)c1ccccc1NC(=O)c1ccccc1SC	none
O=C(O)CC/C(=C\c1ccccc1[N+](=O)[O-])c1nc2ccccc2s1	none (no result: PNC assembly inh, HPGD block)
COc1cc(C(=O)NCC(=O)OC(C)C(=O)Nc2ncc(Cl)cc2Cl)cc(OC)c1OC (configuration not stated)	none (no result: PNC assembly inh, HPGD block)
CCOC(=O)C1=C(O)/C(=C\c2ccc(CNC(=O)C(=O)Nc3ccc(C)c(C)c3)o2)N=C1C	none
CCOC(=O)c1c(C)[nH]c(C2=NNC(=Nc3ccccc3OC)SC2)c1C	none
O=C(COC(=O)c1ccccc1)NCCC1=CCCCC1	none (no result: PNC assembly inh, HPGD block)
Cc1ccc(S(=O)(=O)NC2CCCCC2)cc1	ALDH1A1 block inconclusive (no result: PNC assembly inh)
CCc1ccc(CNC(=O)C2CCN(S(=O)(=O)N3CCC4(CC3)OCCO4)CC2)cc1	none (no result: PNC assembly inh, HPGD block)
COc1ccc(C(=O)CCN2CCN(c3ccccc3OC)CC2)cc1	ALDH1A1 block 0.141µM (no result: PNC assembly inh, HPGD block)
CC(C)C(C)(C#N)NC(=O)CSc1nc2scc(-c3ccco3)c2c(=O)n1-c1ccccc1 (configuration not stated)	ALDH1A1 block 11.2µM
Cc1ccc(C(=O)N2CCCC(C(=O)c3cc(F)ccc3F)C2)s1 (configuration not stated)	none (no result: PNC assembly inh, HPGD block)
Cc1[nH]c(C)c(Cl)c(=O)c1Cl	none (no result: PNC assembly inh)
COc1ccc(/C=N/NS(=O)(=O)c2ccccc2)cc1OS(=O)(=O)c1ccc(C)cc1	ALDH1A1 block 7.1µM
CCOC(=O)CNC(=O)O[C@H]1C(=O)c2ccc(OC)cc2O[C@@H]1c1ccc2c(c1)OCO2	none (no result: PNC assembly inh)
O=C(Nc1ncc(Cc2ccc(C(F)(F)F)cc2)s1)c1ccc(-c2cccc([N+](=O)[O-])c2)o1	none
C=CCn1c(SCC(=O)N2CCOCC2)nc2scc(-c3ccco3)c2c1=O	ALDH1A1 block 17.8µM
CCOC(=O)c1ccc2c(c1)nc(SCC(=O)N1CCOCC1)n2CC	none (no result: PNC assembly inh, HPGD block)
CCOC(=O)c1nnn(-c2nonc2N)c1-c1ccccc1	none
Cc1cc(C)c(C(CC(=O)c2cccs2)C(C#N)C#N)c(C)c1 (configuration not stated)	PNC assembly inh inconclusive
CCCCCCSC1=C(C#N)C(c2ccc(C)o2)CC(=O)N1 (configuration not stated)	ALDH1A1 block 7.9µM, HPGD block 32µM
N#Cc1c(C(F)(F)F)cc(-c2ccc(F)cc2)nc1SCC(=O)O	none (no result: PNC assembly inh, HPGD block)
O=C(Nc1ccc(N2CCOCC2)c2nonc12)C1CCCC1	ALDH1A1 block inconclusive
CC(C)OCCCNC(=O)CCC(=O)NNc1nc2ccccc2c2nc(-c3ccccc3)nn12	none
O=C(NNC(=S)Nc1ccc(Cl)cc1Cl)c1ccc(N2CCOCC2)c([N+](=O)[O-])c1	ALDH1A1 block 0.45µM, HPGD block inconclusive
CC(=O)Nc1ccc(N2C(=O)c3ccc(C(=O)Nc4nnc(SCc5ccc(F)cc5)s4)cc3C2=O)cc1	none (no result: PNC assembly inh, HPGD block)
O=C(Nc1ccc(F)cc1)C1=CC(=O)N2CCN=C2S1	ALDH1A1 block 15.8µM (no result: PNC assembly inh, HPGD block)
